Screens as filed in PubChem BioAssay.
GCN5L2 inh – inhibitors of human GCN5L2 histone acetyltransferase | AID 504327 | Q92830 | actives 0.21% (n = 390,000) | Potency, µM (doses to about 58.9 µM), without a hit: at the top dose activity change, negative = inhibition, hits mostly inhibitors | GCN5L2 HAT assay, ThioGlo1 CoA-SH fluorescence; also: potency is read from the fitted curve at half-maximal effect; % is scaled to controls: 0 for no effect and ±100 for the full control effect
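Compounds, pin-transferred from DMSO stocks, meet 20nM GCN5L2 for 15 min before the reaction begins with H3(1-25) peptide (75uM) and acetyl-CoA (70uM). Thiol-reactive ThioGlo1 reports CoA release over 20 min at room temperature.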
PI5P4Ka inh – inhibitors of human PI5P4K alpha; P48426; actives 1.2% (n = 330,000); max response, %; PI5P4Kalpha enzyme, ADP-Glo luminescence, 60 min; hits give low values; AID 652105; active = max response of -50% or lower; inconclusive = between -30% and -50%; inactive = -30% or higher; also: value at the top dose of about 77 µM; % is scaled to controls: 0 for no effect and ±100 for the full control effect
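PI5P4Kalpha ADP-Glo assay; 5 microM ATP final; 60 min RT reaction; HEPES pH 7.4/EGTA/CHAPS, 5% DMSO; controls lacking substrate or enzyme; luminescent end-point.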
JMJD2A Tudor – blocks the human JMJD2A Tudor domain | actives 4.4% (n = 390,000) | Potency, µM (doses to about 114 µM), for inactives: top-dose activity change, negative = inhibition, usual class: inhibitors | O75164 | AlphaScreen JMJD2A-Tudor / H3K4me3 peptide binding; also: potency is read from the fitted curve at half-maximal effect; % is scaled to controls: 0 for no effect and ±100 for the full control effect; nearly all actives have a fitted effect of over 50% in size
BAZ2B inh – blocks human BAZ2B. Potency, µM (highest dose often 114 µM), for the others: at the highest dose activity change, negative = inhibition, usual class: inhibitors. Q9UIF8. AlphaScreen BAZ2B-H3K14Ac peptide displacement. actives 4.4% (n = 360,000); also: potency is read from the fitted curve at half-maximal effect; % is scaled to controls: 0 for no effect and ±100 for the full control effect; nearly all actives have a fitted effect of over 60% in size
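Compounds, titrated to a top concentration of 110 uM, were incubated 30 min at room temperature with preformed BAZ2B/acetyl-K14 H3 peptide complex (50 nM each). Proximity signal was measured by AlphaScreen after 20 min with beads.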
HP1b chromo inh – inhibitors of HP1-beta chromodomain binding to methylated histone tails; AID 540317; AlphaScreen HP1-beta / biotin-H3K9me3 peptide binding; actives 0.56% (n = 390,000); Potency, µM (doses to about 114 µM), for inactives: at the top dose activity change, negative = inhibition, usual class: inhibitors; P83916; also: potency is read from the fitted curve at half-maximal effect; nearly all actives have a fitted effect of over 70% in size
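AlphaScreen: HP1-beta (50 nM) preformed 30 min with biotin-H3(1-18)K9me3 peptide (50 nM) in PBS pH 7.4, 0.01% Tween-20. Compound added for 30 min at RT, then streptavidin donor/nickel chelate acceptor beads (10 ug/mL) for 30 min.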
PLK1 PBD block – PLK1 (human) polo-box domain binding inhibition. actives 2.8% (n = 360,000). P53350. Potency, µM, without a hit: max response, negative = inhibition, actives largely listed as inhibitors. Plk1 PBD binding of FITC phosphopeptide, fluorescence polarization; also: potency is read from the fitted curve at half-maximal effect; series mostly up to about 57 µM; % is scaled to controls: 0 for no effect and ±100 for the full control effect; nearly all actives have a fitted effect of over 65% in size
Target sequence (P53350 whole entry, looked up, the tested form may be a part): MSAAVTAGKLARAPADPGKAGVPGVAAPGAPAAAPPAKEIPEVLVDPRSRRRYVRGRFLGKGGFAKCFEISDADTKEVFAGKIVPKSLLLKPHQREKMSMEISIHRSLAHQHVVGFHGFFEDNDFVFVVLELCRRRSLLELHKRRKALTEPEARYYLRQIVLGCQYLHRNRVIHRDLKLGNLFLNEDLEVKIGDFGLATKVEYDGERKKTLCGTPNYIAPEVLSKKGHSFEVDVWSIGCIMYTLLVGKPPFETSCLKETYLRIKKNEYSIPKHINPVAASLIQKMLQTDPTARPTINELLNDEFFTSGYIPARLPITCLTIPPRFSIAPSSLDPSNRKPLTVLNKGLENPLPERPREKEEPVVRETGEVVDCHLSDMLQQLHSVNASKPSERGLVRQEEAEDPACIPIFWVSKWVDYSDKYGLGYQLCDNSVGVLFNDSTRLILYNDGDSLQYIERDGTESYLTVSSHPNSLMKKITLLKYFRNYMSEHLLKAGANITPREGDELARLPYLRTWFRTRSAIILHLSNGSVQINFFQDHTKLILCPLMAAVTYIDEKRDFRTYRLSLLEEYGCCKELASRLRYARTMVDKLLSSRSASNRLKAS
Starred values were filed as active, the others as inactive; ? = inconclusive; / = not tested or not shown; [ ] = remark or other dose. Shown are actives, neighbours in structure and some others; about 7% of the full set was active somewhere. Unless noted, calls follow the shape of the dose curve; as a rule, active = well fitted curve in the direction sought with a large enough effect; inconclusive = small, poorly fitted or top-dose-only effect, or another doubt; inactive = no such curve, though single readings can be large; an effect the other way counts as inactive or inconclusive.

SMILES	GCN5L2 inh	PI5P4Ka inh	JMJD2A Tudor	BAZ2B inh	HP1b chromo inh	PLK1 PBD block
CC1(C)Cc2ccccc2/C(=C/C(=O)N2CCCCCC2)N1	17%	/	?	56µM*	0%	-14%
CC1=C(c2ccc(C(C)C)cc2)S(=O)(=O)N=C1N1CCN(C(=O)c2ccco2)CC1	0%	-6	45µM*	-18%	-3%	27µM*
O=C1CCN(C(=O)CSc2ccc(Cl)cc2)N1	2%	5	?	50µM*	18%	-15%
CCOC(=S)N/C(=N\S(=O)(=O)c1ccccc1)c1ccccc1	-3%	-4	-7%	11%	?	19µM*
CN(C)S(=O)(=O)c1cccc(NC(=O)COC(=O)/C=C/c2ccco2)c1	-9%	?	?	?	?	30µM*
O=C(CNC(=O)c1ccccc1Br)N/N=C/c1ccc(O)cc1	-5%	7	-20%[11.4 µM]	7%	30%	-15%
O=C(O)c1ccc(NCCc2ccc(Cl)cc2)c([N+](=O)[O-])c1	-5%	-56*	-34%	?	3%	-9%
COc1ccc(NC(=O)CSc2nnc(C3CC3)n2N)cc1	-10%	/	-13%	1%	32%	0%
COc1ccc(NC(=O)c2cc3ccccc3cc2O)cc1	0%	-3	?	-11%	-18%	30µM*
Cc1n[nH]c(=S)n1/N=C/c1ccccc1	3%	1	4µM*	-7%	24%	-9%
CCOC(=O)c1cnc2c(Cl)cc(Cl)cc2c1NCCCN1CCOCC1	?	1	-7%	?	30%	13µM*
O=C(CSc1nnc2scc(-c3ccccc3)n12)Nc1nsc(-c2ccccc2)n1	-12%	/	?	56µM*	20%	-4%
COc1ccc(OC)c(C=Cc2ccc([N+](=O)[O-])cc2)c1	/	6	/	/	/	-12%
O=C(CN1CCOCC1)OCCCc1ccccc1	-3%	-1	-8%	10%	74%	-8%
CCCCN(C)CCNC(=O)c1cc(-c2cccnc2)nc2ccc(S(=O)(=O)N3CCC(C)CC3)cc12	-3%	-8	?	-19%	3%	27µM*
CC1(N(O)/C=C2\C=CC=CC2=O)CCCCC1=O (centres undefined)	-2%	7	-16%	0%	30%	-7%
CC(C)C1N(C(N)=S)N=CC1(C)C (centres undefined)	3%	-6	-1%	-13%	20%	-1%
CC1=NN(c2ccccc2)C(=O)/C1=C/c1cc(C)n(C2CC2)c1C	-3%	-4	-35%[11.4 µM]	?	26%	-12%
O=C(CSc1n[nH]c(=O)[nH]c1=O)N/N=C/C=C\c1ccccc1	-12%	-21	-20%[11.4 µM]	/	-6%	24µM*
COc1ccc(CN(Cc2ccccc2)C(=O)c2ccccc2O)cc1	/	/	68%	/	/	/
CC(C)Oc1ccc(C(=O)Nc2nnc3n2CCS3)cc1	-2%	/	-13%	-10%	29%[57 µM]	/
COCCNC(=O)CCCC(=O)NCCOC	0%	0	25µM*	8%	51%	-21%
CNc1ccc(Br)cc(C(=O)/C=C/c2cccc(OC)c2)c1=O	-18%	-26	45µM*	45µM*	?	-24%
Cc1ccc2c(c1)N(C(=O)N1CCC(C(=O)NCc3ccco3)CC1)CC(C)O2 (centres undefined)	-3%	/	-8%	-18%	48%	/
O=S(=O)(O)c1ccc2c(N=Nc3ccc(S(=O)(=O)O)c4ccccc34)c(O)c(S(=O)(=O)O)cc2c1	-9%	/	/	/	/	/
SMILES	GCN5L2 inh	PI5P4Ka inh	JMJD2A Tudor	BAZ2B inh	HP1b chromo inh	PLK1 PBD block
Cc1ccc(C2C(C#N)=C3N=C(N)c4ccccc4N3C3=C2C(=O)CCC3)cc1 (centres undefined)	-11%	0	?	50µM*	6%	-1%
COc1cc(C(=O)NCC(c2ccc(F)cc2)N2CCOCC2)ccc1OCc1ccccc1Cl (centres undefined)	-6%	15	?	-5%	-7%	3%
CCCCCCCCCCCCCCCCn1cc[n+](Cc2ccccc2)c1C	8.9µM*	/	/	/	/	/
CC(=O)c1ccc(-c2nnc(CCC(=O)N3CCCC(C(=O)CC(C)C)C3)o2)s1 (centres undefined)	-7%	8	3%	-7%[57.1 µM]	27%	-9%
COc1ccc(-c2cc(C(=O)N3CCN(c4ncccn4)CC3)c3ccccc3n2)cc1	-8%	-1	-1%	-23%	45%	1%
CCN(CCO)c1ccc(-n2c(N)c(C(=O)OC)c3nc4ccccc4nc32)cc1	-11%	-8	79µM*	?	-6%	-8%
CCOc1ccccc1OCC(=O)NCc1ccco1	-8%	/	?	?	14%	-21%
CCNc1cc2c(cc1O)CCC1C2CCC2(C)C(O)CCC12 (centres undefined)	/	-1	89µM*	/	?	?
O=C(Nc1ccc(N2CCCCC2)cc1)c1ccccc1	-19%	/	-28%	-24%	2%	4%
CCC(C)NC(=O)c1cn(CC)c2ccc(S(=O)(=O)N3CCCCCC3)cc2c1=O (centres undefined)	-9%	3	-12%	-4%	31%	-23%
COc1cccc(-c2nc(CS(=O)(=O)CC(=O)NC3CCC(C)CC3)c(C)o2)c1 (centres undefined)	-2%	-18	?	-11%	-2%	24µM*
CCOc1cc(C(=S)N2CCOCC2)ccc1OC	-7%	/	-17%	1%	-18%	24µM*
CSc1ccc(C(=O)C2CCCN(C(=O)c3nn(C)c(=O)c4ccccc34)C2)cc1 (centres undefined)	-2%	2	-33%	-14%	?	24µM*
Cc1[nH][nH]c(=O)c1C(c1ccc(O)c([N+](=O)[O-])c1)c1c(C)[nH][nH]c1=O	12%	-11	-23%	-10%	5%	-8%
O=C(CC1Sc2ccccc2NC1=O)Nc1cccc(C(=O)O)c1 (centres undefined)	3%	?	50µM*	56µM*	?	-13%
Cc1cc(C)n2nc(C(=O)NNC(=O)c3ccc(Cl)cc3)nc2n1	19%	3	-20%	89µM*	29%	-10%
Cc1ccc(C)c(N2CCN(S(=O)(=O)c3c(C(=O)N4CCC(C)CC4)c(C)n(C)c3C)CC2)c1	-2%	/	?	50µM*	-10%	/
O=C(NCc1ccncc1)C(=O)NCC1OCCN1S(=O)(=O)c1ccc(F)cc1 (centres undefined)	-1%	-3	-10%	-21%	31%	3%
Cc1ccc(S(=O)(=O)/N=C2\C=C(NS(=O)(=O)c3ccccc3)C(=O)c3ccccc32)cc1	/	?	32µM*	/	?	15µM*
O=C(N/N=C/c1cccnc1)c1ccc(O)cc1	-8%	-20	-15%	-11%	-7%	-9%
CCCC/C=C1/CCC(CN(C)C)C1=O (centres undefined)	/	0	-15%	/	23%	12µM*
CC1(C(=O)Nc2ccc3c(c2)OCCO3)CSCC(=O)N1C1CC1 (centres undefined)	/	7	/	/	/	-4%
